Reference: PubChem BioAssay (NCI)
About 83,000 compounds went through this panel and 20% of them were active in at least one assay; those are over-represented in the sample as a whole.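 Cell lines were cultured in 96-well plates, exposed to a single compound concentration, and assessed for percent growth 48 hours later.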 Values without a mark were called inactive. The source made the active and inactive calls. The calls were made as follows: active = growth percent below 10; inactive = the rest.

Legend:
Assay in all cases: NCI-60 one-dose screen, 48 h (100 = growth as untreated, 0 = no growth, -100 = all killed)
Conditions in all cases: 10 µM unless noted
[1] = tested on: DU-145 prostate
[2] = tested on: MALME-3M melanoma
[3] = tested on: MDA-MB-231 breast
[4] = tested on: RXF 393 renal
[5] = tested on: SF-268 CNS
[6] = tested on: SF-295 CNS
[7] = tested on: SF-539 CNS
[8] = tested on: UACC-257 melanoma
[9] = tested on: HCT-15 colon
[10] = tested on: HT29 colon
[11] = tested on: SNB-75 CNS
[12] = tested on: SNB-19 CNS
[13] = tested on: U251 CNS
[14] = tested on: PC-3 prostate
[15] = tested on: SK-MEL-5 melanoma
[16] = tested on: UACC-62 melanoma
[17] = tested on: LOX IMVI melanoma
[18] = tested on: SK-MEL-28 melanoma
[19] = tested on: K-562 leukemia
[20] = tested on: M14 melanoma

SMILES	growth [1]	growth [2]	growth [3]	growth [4]	growth [5]	growth [6]	growth [7]	growth [8]	growth [9]	growth [10]	growth [11]	growth [12]	growth [13]	growth [14]	growth [15]	growth [16]	growth [17]	growth [18]	growth [19]	growth [20]
CCOC(=O)c1nnn(-c2ccccc2)c1C1=CN(C)CCC1	103%	104%	112%	120%	92.4%	98.2%	95.2%	99.4%	99%	99.1%	89.8%	108%	102%	96.4%	105%	100%	97.3%	111%		
CCCCN(CCCC)CCCn1c(=O)c2sc3ncccc3c2n2nnc(-c3ccccc3)c12	114%		93.8%	111%	112%		99.6%	104%	99.8%	74.4%	86.1%	101%	95.3%	91.3%	107%	90.8%	110%	98.4%	108%	107%
O=c1[nH]nc(-c2ccc(Cl)cc2)cc1Cc1ccccc1	104%		79.5%	3.35% (active)	99.4%	89.6%	65.2%	84.3%	103%	108%		101%	92.5%	90.9%	105%		93.4%	114%	79%	
Nc1ccc(-c2cc3c(Nc4ccc(OCc5cccc(F)c5)c(Cl)c4)ncnc3s2)cc1	36.9%	42.1%	13.4%	52.5%	52.1%	47.8%	57.4%	18.3%	32.9%	84.5%	87.2%	77.3%	57%	29.6%	57.7%	55.7%	24.5%	39.3%		51.9%
Cc1c(C(=O)O)nnn1-c1nccs1	104%	102%	91.6%	112%	102%	101%	92%	80.8%	98%	89.7%	81.8%	98.1%	92.1%	89.4%	99.6%	96.2%	96.7%	108%		
COc1cc(C(=O)Nc2cc(O)c(CC=C(C)C)c(O)c2)cc2c1O[C@]1(C)CC[C@@H](O)C(C)(C)[C@H]1C2	42%	58.6%	24.1%	-18.5% (active)	39.5%	-52.1% (active)	-50.8% (active)	27.2%	13.3%	1.4% (active)	17.9%	53.4%	16.3%	18.2%	-23.5% (active)	8.82% (active)	-12% (active)	30%		
CO/C(=C1/NC(=O)C(Cc2ccc(O)c(Br)c2)N(C)C(=O)C(C)NC(=O)CCC/C=C(\C)CCC(C)OC1=O)c1ccccc1 (stereo not drawn)	-17.3% (active)		-31.3% (active)	-79.5% (active)	-43.6% (active)	-65.3% (active)	-52.3% (active)	-54% (active)	3.37% (active)	5.97% (active)	-94.2% (active)	-4.37% (active)	-36.8% (active)	-9.06% (active)	-67.6% (active)	9.3% (active)		-25.8% (active)	6.13% (active)	
COc1ccc(N(C)c2nc(Cl)nc3cnn(C)c23)cc1	7.13% (active)	75.3%	19.2%	44.8%	29.1%	17.9%	-9.34% (active)	38.1%	9.08% (active)	-9.42% (active)	18.7%	29.7%	17.8%	16.2%	-25.2% (active)	32%	18.7%	58.2%		
Cc1c(C)c2c(c(C)c1NC(=O)/C=C\C(=O)O)CCC(C)(CCCC(C)CCCC(C)CCCC(C)C)O2 (stereo not drawn)	80.2%		70.9%	-93% (active)	53.9%	66.3%	8.15% (active)	20.5%	2.82% (active)		33.2%	78.1%	60.2%	16.6%	-97.7% (active)	22.8%		-10.6% (active)	71.9%	20.7%
O=[N+]([O-])c1ccc(-c2cc3c(Nc4ccc(OCc5cccc(Cl)c5)c(Cl)c4)ncnc3s2)cc1	70.4%	61.2%	81.6%	85.3%	76.1%	59.6%	84%	58.6%	55.3%	47.3%	69.8%	67.6%	52.8%	48%	97.6%	78.3%	66.4%	86.8%		35.9%
Cc1cccc(-c2cc(O)c(C(=O)N3CCOCC3)s2)c1	60.3%	52.6%	56.7%	62.9%	57.1%	37.9%	33.6%	52.8%	21.4%	52.2%	33.5%	31.5%	28.6%	60.5%	26%	34.5%	33.2%	56.9%		
N#Cc1cnn2c(-c3ccc(Cl)cc3)nc(NC3CC3)nc12	88.8%	125%	101%	93.7%	84.4%	89.8%	89.2%	111%	90.1%	88.8%	87.7%	86.6%	97.3%	95%	95.3%	85.6%	99%	113%		108%
O=[N+]([O-])c1ccc(-c2cc3c(Nc4ccc(Sc5nc6ccccc6s5)c(Cl)c4)ncnc3s2)cc1	44.9%	62.9%	29.2%	68.8%	39.4%	23.2%	54.3%	66.6%	23.7%	13.9%	83.9%	23.7%	23%	28.3%	59.1%	54.9%	29.6%	75.2%		35.2%
N#Cc1cnn2c(-c3ccc(Cl)cc3)nc(NCCc3ccccc3)nc12	99.5%	111%	87.5%	116%	92.2%	99.2%	98%	99.9%	103%		78.8%	100%	97%	73.7%	99.8%	65.7%	84.9%	101%		95%
COc1ccc(-n2nnc(C(=O)NCCc3c[nH]c4ccc(F)cc34)c2C)cc1	107%	106%	97.8%	105%	97.3%	102%	103%	87.7%	104%	86.4%	93.7%	105%	92.4%	87.4%	102%	98.4%	98.6%	109%		
O=[N+]([O-])c1ccc(-c2cc3c(Nc4ccc(Cl)c(C(F)(F)F)c4)ncnc3s2)cc1	23%	-22.8% (active)	5.95% (active)	5.99% (active)	24.3%	-6.39% (active)	14.9%	-18.6% (active)	10.2%	3.89% (active)	16.4%	12.1%	8.85% (active)	11.5%	-42.5% (active)	-1.39% (active)	6.09% (active)	20.1%		19.4%
Nc1c(-c2nc3ccccc3c(=O)[nH]2)nnn1-c1ccc(Cl)cc1	77.3%	83.3%	85%	81.9%	66.8%	73.6%	50.5%	84.8%	93.1%	68.7%	24.7%	76%	74.6%	85.3%	92.6%	99.1%	107%	81.1%		

SMILES	growth [1]	growth [2]	growth [3]	growth [4]	growth [5]	growth [6]	growth [7]	growth [8]	growth [9]	growth [10]	growth [11]	growth [12]	growth [13]	growth [14]	growth [15]	growth [16]	growth [17]	growth [18]	growth [19]	growth [20]
Cn1nnnc1-c1ccc(N)cc1	99%	99.1%	106%	111%	91.7%	98.1%	98.8%	106%	98.9%	95%	88.4%	105%	100%	93.9%	102%	99.7%	95.1%	103%		
O=c1oc2ccc(Cl)cc2cc1-c1cs/c(=N/N=C\c2ccc(Cl)cc2)n1/N=C/c1ccc(Cl)cc1	108%	98.9%	101%	113%	104%	108%	107%	95.1%	105%	91.8%	123%	98.4%	102%	99.4%	104%	93.8%	110%	110%		
CC(=O)c1sc(-c2ccccc2)cc1N	102%	112%	99.6%	107%	104%	99.7%	97.1%	90.6%	95.2%	88.7%	99.5%	94.5%	82.7%	90.8%	95.7%	91%	104%	108%		
CC(=O)c1ccc2c(c1)CCN2	104%		96.1%	107%	98.9%	125%	101%	104%	105%	101%	93.1%	98.3%	97.1%	98.6%	105%	102%		109%	111%	
CCCCNC(=O)c1cc(NCc2cc(O)ccc2O)ccc1O	99.7%	108%	84%	83.7%	84.1%	101%	62.2%	68.9%	84.6%	80.8%	66.6%	106%	98.6%	74.4%	98.4%	93.8%	91.3%	105%		
N#Cc1c(N)nc2c(nnn2-c2cccc(C(F)(F)F)c2)c1N	99%	121%	78.3%	92.7%	91.9%	95.6%	96.9%	103%	86.3%	86%	82.6%	93.1%	85.2%	86.8%	87.9%	88.5%	94.7%	111%		
O=C(CCCCCCCn1cc(-c2cccnc2)nn1)Nc1ccccc1-c1ccccc1	37.2%		59.6%	80.4%	63.8%	-15.9% (active)	-7.88% (active)	65.6%	24.1%		92.3%	48.2%	31.1%	49.3%	30.5%	60.6%		71%	23.7%	17.3%
COc1ccc(-c2nnc(SCC(=O)NC3=NN=C(c4ccccc4)CS3)o2)cc1	102%	105%	91.5%	117%	94.2%	98%	101%	67.1%	106%	96.1%	88.1%	90.8%	87.2%	86.8%	107%	95.2%	101%	109%		95.5%
CCOC(=O)C1=C(C)NC(SCc2nnc(-c3ccc(Cl)cc3)o2)=NC1c1ccc(Cl)cc1Cl (stereo not drawn)	73.1%	72.8%	41.7%	43.4%	73.8%	47.2%	86.4%	68.1%	55.3%	53.1%	84.1%	72.9%	65.3%	45.1%	80.3%	51.6%	58.3%	101%		65.2%
CC(C)CCC[C@@H](C)[C@H]1CCC2C3=CCC4C(=O)C=CC(=O)C4C3CC[C@@]21C (stereo partly drawn)	26.6%		28.6%	-66.6% (active)	20.4%	-61.2% (active)	-25.6% (active)	-3.37% (active)	3.29% (active)	11.3%		38.2%	11.5%	9.01% (active)	-48.5% (active)	28.7%	-43.4% (active)	41.9%	9.94% (active)	17.5%
CCOC(=O)Cc1csc2nc(-c3ccccc3)nn12	108%		104%	110%	105%	127%	95.6%	119%	113%	106%	105%	90.2%	106%	101%	107%		89%	117%	128%	104%
COc1ccc(-c2nnc(-c3ccc4c(c3)nc(-c3ccccc3)n4C3CCCCC3)o2)cc1	71.7%	69.4%	72.9%	97.3%	71.2%	53.2%	88.1%	67.4%	41.9%	34.9%	98.7%	86%	71.3%	18.5%	24.9%	43.7%	36.9%	88.5%		38.9%
CCOC(=O)N1CCc2c(sc3c2C(=O)N[C@H](c2ccc(OC)cc2)N3)C1	113%	96.7%	104%	113%	101%	97%	100%	86.6%	106%	86.2%	91.7%	90%	96.7%	89.1%	99.1%	91.8%	101%	109%		94.7%
C[C@]12CCC(=O)C[C@H]1CC[C@@H]1[C@@H]2CC[C@@]2(C)[C@H]1CC[C@]2(O)C(=O)CO	108%		99.6%	108%	96%	113%	103%	129%	104%	99.4%	94.4%	108%	121%	102%	104%	102%		108%	114%	
Clc1ccc(-c2nc(NCCc3ccccc3)nc3c(NCCc4ccccc4)cnn23)cc1	84.5%	96.8%	92.1%	94.7%	35.1%	56.4%	30.9%	71.5%	72.9%	41.9%	85.6%	85.6%	48.4%	51.7%	94.2%	73.2%	60.9%	75.2%		70%
CC(C)CCC[C@@H](C)[C@H]1CCC2C3=CCn4c(=O)ccc(=O)n4C3CC[C@@]21C (stereo partly drawn)	-93.7% (active)		-89.2% (active)	-76% (active)	-91.6% (active)	-92.3% (active)	-99.5% (active)	-79.3% (active)	-44.6% (active)		-100% (active)	-96.8% (active)	-96.9% (active)	-85.5% (active)	-100% (active)		-89.5% (active)	-93% (active)	-40% (active)	-98% (active)
Cc1cn(C2CCCCC2)c(=O)[nH]c1=O	163%	120%	103%	113%	108%	111%	109%	102%	99.2%	96%	94.4%	114%	108%		105%	109%		109%		106%
